Screening results from PubChem BioAssay.
RecA intein inh: Mtb RecA intein splicing inhibitors, primary screen, biochemical, fluorescence, HTS; cell-free RecA intein splicing; inhibition, % (no concentration beside the values); AID 2221, 2009; hit rate 0.75% among 290,000; Protein RecA (Mycobacterium tuberculosis (strain ATCC 25618 / H37Rv)), P9WHJ3; in the data active = inhibition above about 30%; inconclusive = no clear call, values can overlap the other calls
FadD28 binding: inhibitors of FadD28 bisubstrate probe binding, primary screen, biochemical, fluorescence polarization, single point; Mycobacterium tuberculosis FadD28 fatty-acid-AMP ligase; inhibition, % at 12.5 µM; hit rate 0.22% among 360,000; in the data active = inhibition above about 8.5%, passing the limit was not always enough; inconclusive = no clear call, values can overlap the other calls
Rv3671c protease: Rv3671c serine protease inhibitors, primary screen, biochemical, fluorescence polarization, M. tuberculosis H37Rv. inhibition, % at 5.96 µM. hit rate 0.048% among 320,000. P9WHR9. AID 2606, 2010; in the data active = inhibition above about 38%;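 note: extracellular domain of Rv3671c used as enzyme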
UGM FP inh: M. tuberculosis UGM enzyme inhibitors, primary screen, biochemical, fluorescence polarization, single point; purified UGM, fluorescence polarization probe displacement; inhibition, % at 10 µM; hit rate 0.06% among 320,000; UDP-galactopyranose mutase (Mycobacterium tuberculosis (strain ATCC 25618 / H37Rv)), …; in the data active = inhibition above about 10%, passing the limit was not always enough; inconclusive = no clear call, values can overlap the other calls
TcdB inh: TcdB glycohydrolase inhibitors, primary screen, biochemical, single point, plate reader; Toxin B (Clostridioides difficile), P18177; TcdB glycohydrolase enzymatic assay; inhibition, % at 9.99 µM; hit rate 0.24% among 350,000; in the data active = inhibition above about 10%
Mtb BioA inh: M. tuberculosis BioA enzyme inhibitors, primary screen, biochemical, plate reader, single point, HTS | 7,8-diaminopelargonic acid synthase BioA (Mycobacterium tuberculosis) | purified M. tuberculosis BioA enzyme | inhibition, % at 9.99 µM | hit rate 0.096% among 360,000 | AID 602481, 2012; in the data active = inhibition above about 40%; inconclusive = no clear call, values can overlap the other calls
GFP chromo cs: counter-screen: blocks GFP chromophore formation, dose response, counter-screen, biochemical, fluorescence, homogeneous; EC50, µM; AID 434968, 2010; hit rate 83% among 2,100; cell-free GFP chromophore formation; shares compounds with RecA intein inh; call rule not given here
Numbers stand for hits; i = inactive; ? = inconclusive; nt = no result given. Most compounds without a hit are left out; they make up all but 0.9% or so of the library.

SMILES | RecA intein inh | FadD28 binding | Rv3671c protease | UGM FP inh | TcdB inh | Mtb BioA inh | GFP chromo cs
COc1cc(CN2CC3(CN(C)C3)c3c([nH]c4cc(OC)ccc34)[C@@H]2CO)cc(OC)c1 | nt | nt | nt | nt | i | nt | nt
Cc1ccc(C)c(NC(=O)CSc2n[nH]c(-c3ccccn3)n2)c1 | 51 | nt | i | i | i | nt | i
COc1ccc(S(=O)(=O)N(C)C[C@H]2Oc3ccc(NC(=O)Nc4c(C)noc4C)cc3C(=O)N([C@@H](C)CO)C[C@H]2C)cc1 | nt | nt | nt | nt | i | i | nt
Clc1ccc(-c2nnc(Sc3nc4ccccc4o3)c3ccccc23)cc1 | 56.6 | i | i | i | i | i | 0.616
CC(C)COC(=O)N(C)C[C@@H]1OCc2cn(nn2)CCCC(=O)N([C@H](C)CO)C[C@H]1C | nt | nt | nt | nt | i | i | nt
COc1ccccc1NC(=O)N1CC(=O)N2[C@H](CO)[C@H](c3ccc(-c4cccc(C)c4)cc3)[C@@H]2C1 | nt | nt | nt | nt | i | nt | nt
COc1ccc(NC(=O)N(C)C[C@@H]2Oc3ccc(NC(=O)CCN4CCOCC4)cc3C(=O)N([C@@H](C)CO)C[C@@H]2C)cc1 | nt | nt | nt | nt | i | i | nt
CO[C@@H]1CN(C)C(=O)c2cc(NS(=O)(=O)CC(F)(F)F)ccc2OC[C@H](C)N(CCC(F)(F)F)C[C@H]1C | nt | nt | nt | nt | i | i | nt
O=C(CCl)Nc1cccc(S(=O)(=O)N2CCCCCC2)c1 | 44 | i | i | i | nt | nt | 33
O=C(c1ccc2nc(Cc3cccc(Cl)c3)oc2c1)N1CCC(O)CC1 | 42 | ? | i | i | i | i | i
O=C(COC(=O)c1ccc(O)cc1)Nc1cc(S(=O)(=O)N2CCCCCC2)ccc1Cl | nt | i | nt | nt | i | i | nt
CCN(CC)c1ccc(C=C2C(=O)OC3(CCCCC3)OC2=O)cc1 | i | i | i | i | i | nt | nt
COc1cc(Cc2nccc3cc(OC)c(OC)cc23)c(S(=O)(=O)O)cc1OC | 42 | i | i | i | i | nt | i
C[C@H](CO)N1C[C@H](C)[C@H](CN(C)S(=O)(=O)c2cn(C)cn2)Oc2ccc(NC(=O)CCN3CCOCC3)cc2CC1=O | nt | nt | nt | nt | i | i | nt
COc1ccc(C(C#N)c2cnccn2)cc1OC (stereo not given) | i | i | i | i | i | i | nt
Cc1ccc2c(c1)-c1c(ssc1=S)C(C)(C)N2C(=O)CSc1nncn1C | 47 | i | i | i | nt | i | 13
CCCNC(=O)N1[C@@H](CO)[C@H](c2ccccc2)[C@@H]1CNC(C)=O | nt | nt | nt | nt | i | i | nt
Cc1nnc(N/N=C\c2ccc(-c3ccccc3[N+](=O)[O-])o2)n1N | 50.5 | i | i | i | i | nt | 39.3
O=[N+]([O-])c1c(Nc2ccccn2)cc(Cl)c2nonc12 | 87 | i | i | i | i | nt | 2.1
C[C@@H]1CN([C@H](C)CO)S(=O)(=O)c2ccc(-c3cncnc3)cc2O[C@H]1CN(C)C | nt | nt | nt | nt | i | i | nt
COc1cc(/C=C2/C(=O)N(c3cccc(Br)c3)N=C2C)cc(OC)c1O | 86.5 | i | i | i | i | i | 4.28
CNC(=O)N(O)C1N(/N=C/c2cccnc2)C(=S)SC1(C)C (stereo not given) | i | i | i | i | i | nt | nt
Cc1ccc(S(=O)(=O)/N=C2\C=C(NS(=O)(=O)c3ccccc3)C(=O)c3ccccc32)c(C)c1 | nt | i | nt | nt | i | i | nt
CCOC(=O)c1nn(-c2ccccc2)c(=O)c2c(N)scc12 | nt | i | i | i | nt | i | nt
O=C(NC1=C(Nc2ccc(Cl)cc2)C(=O)c2ccccc2C1=O)c1ccccc1 | 49 | i | i | i | i | nt | 25
SMILES | RecA intein inh | FadD28 binding | Rv3671c protease | UGM FP inh | TcdB inh | Mtb BioA inh | GFP chromo cs
CO[C@@H]1CN(C)C(=O)c2cc(NS(=O)(=O)c3ccccc3)ccc2OC[C@H](C)N(Cc2nccs2)C[C@H]1C | nt | nt | nt | nt | i | i | nt
CC12CCC(=O)N1C(C(=O)Nc1cc(C(F)(F)F)ccc1N1CCOCC1)CS2 (stereo not given) | i | i | i | i | i | nt | nt
CCCCCc1c2c(cc(O)c1C(=O)O)OC(=O)c1c(cc(OC)cc1C(=O)CCCC)O2 | 31 | i | i | i | nt | i | 12
Cc1ccc(OC(=O)c2ccc(C)c([N+](=O)[O-])c2)cn1 | i | i | i | i | i | i | nt
O=C(CSc1ncccn1)Nc1ccc(S(=O)(=O)N2CCCCC2)cc1 | i | i | i | i | nt | i | nt
O=[N+]([O-])c1ccc2nc(Cl)nc(-c3ccccc3)c2c1 | 47 | i | nt | i | i | i | i
CCN(CC)C(=O)CSc1nnc(COc2ccc(OC)cc2)n1N | i | i | i | i | i | nt | nt
NC(=O)c1c(-c2cccs2)csc1N | 67 | nt | i | i | nt | nt | 13
CC(=O)Nc1cc2c(c([N+](=O)[O-])c1C)C(C)(C)CC2(C)C | nt | i | nt | nt | i | i | nt
O=C1C(Cl)=C(N2CCOCC2)C(=O)N1c1ccccc1F | nt | i | i | i | i | i | 7.2
Cc1ccc(-c2nn(-c3ccccc3)cc2CO)cc1 | i | i | i | i | i | i | nt
COc1ccc2nc(C)cc(SCC(=O)NNC(=O)COc3ccccc3)c2c1 | i | i | i | i | nt | nt | nt
O=C(NC1=C(NC2CCS(=O)(=O)C2)C(=O)c2ccccc2C1=O)c1ccccc1 (stereo not given) | 84 | i | i | i | i | i | 1
[O-]C1=N/[N+](=C/c2ccccc2Cl)CC1 | 69.6 | i | i | i | nt | i | 17.1
FC(F)(F)c1ccc2c(c1)N(CCCN1CCN(CCCl)CC1)c1ccccc1S2 | 63 | i | i | i | nt | nt | 17
CCC(=O)N(C)C[C@@H]1Oc2cc(C3=CCCC3)ccc2S(=O)(=O)N([C@@H](C)CO)C[C@@H]1C | nt | nt | nt | nt | i | i | nt
CCN(CC)C(=O)CSc1nnc2nnc3cc(OC)ccc3n12 | 31.0 | i | i | i | i | i | i
COc1ccc(C2=NN(c3ccccc3)C(=O)/C2=C\c2ccc(O)c(OC)c2)cc1 | 92.5 | i | i | i | i | nt | 2.58
N#C/C(=C\c1ccc(O)c([N+](=O)[O-])c1)c1nc2ccccc2s1 | 51 | i | nt | nt | i | i | 23
Cn1c(-c2ccc([N+](=O)[O-])cc2)nc2ccccc21 | i | i | i | i | i | i | nt
